The campaign covered roughly 410,000 compounds. About 6,400 (1.6%) were called active. About 20% were inconclusive and are not listed. Calls follow the shape of the dose curve; as a rule, active = well fitted inhibition curve with a large enough effect; inconclusive = small, poorly fitted or top-dose-only effect; inactive = no such curve, though single readings can be large or run the other way. For the sample, actives were picked, then their nearest neighbours and some compounds at random.
Each compound was assayed against Glucagon-like peptide 1 receptor (Homo sapiens) (UniProt P43220) (assay: qHTS of GLP-1 Receptor Inverse Agonists (Inhibition Mode)). Conditions: HEK293 GLP-1R CRE-luciferase, luminescence, 24 h, GLP-1R form is constitutively active; series mostly up to 38.3 µM; activity change, negative = inhibition: at the top concentration.
Summary of the method: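 HEK293 cells stably co-expressing constitutively active GLP-1R and a cAMP-responsive luciferase reporter were seeded in DMEM with 10% Nu serum, given compounds after 12 h, and incubated 24 h at 37 deg C. Luminescence was then read.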
% is scaled to controls: 0 for no effect and ±100 for the full control effect; potency is read from the fitted curve at half-maximal effect.
Also: nearly all actives have a fitted effect of over 55% in size.

Glucagon-like peptide 1 receptor (Homo sapiens), sequence (P43220 whole entry, looked up): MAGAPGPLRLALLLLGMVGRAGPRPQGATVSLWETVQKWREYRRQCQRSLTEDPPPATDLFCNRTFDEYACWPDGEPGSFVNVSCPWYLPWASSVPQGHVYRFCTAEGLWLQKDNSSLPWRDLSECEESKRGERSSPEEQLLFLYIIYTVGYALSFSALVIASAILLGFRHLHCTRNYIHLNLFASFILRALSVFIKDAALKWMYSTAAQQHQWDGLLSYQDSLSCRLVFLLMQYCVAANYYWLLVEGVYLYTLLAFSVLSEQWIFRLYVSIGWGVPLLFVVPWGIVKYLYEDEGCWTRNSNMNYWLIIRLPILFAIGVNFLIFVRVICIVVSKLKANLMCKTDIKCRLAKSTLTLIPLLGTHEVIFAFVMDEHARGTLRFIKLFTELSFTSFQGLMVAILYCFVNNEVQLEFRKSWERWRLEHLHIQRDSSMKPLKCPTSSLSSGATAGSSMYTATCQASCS

Compound	activity change, negative = inhibition	Potency
CCCCCCSc1ccc([C@@H]2[C@@H]3C(=O)N(CC)C(=O)[C@@H]3[C@]3(C(=O)OC)CCCCN23)cc1OC		11.2 µM (active)
NC(=S)N/N=C/c1coc2cc(Cl)ccc2c1=O	8.08% (inactive)	
CCOc1cccc(C(=O)Nc2nnc(-c3cccs3)s2)c1	25.6% (inactive)	
COc1ccc(C/C(N)=N/OC(=O)c2ccco2)cc1OC	47.5% (inactive)	
CCC1=Nc2cc(C(=O)NCCCN3CCOCC3)ccc2Sc2ccc(Br)cc21		11.2 µM (active)
CCc1ccc(C(=O)NNC(=O)C2CCN(c3ncnc4sc(C)c(C)c34)CC2)cc1		10 µM (active)
CCOC1=C2[C@H]([C@H]3C(=O)N(c4ccccc4)C(=O)[C@H]3C1)[C@@H](c1ccccc1)N(S(=O)(=O)c1ccc(C)cc1)[C@H]2c1ccccc1	10.2% (inactive)	
O=C(NCCC1CCCCN1S(=O)(=O)c1cccs1)C(=O)Nc1ccc(F)cc1F (configuration not stated)		6.31 µM (active)
CC1(Oc2ccc(Cl)cc2)CCN(Cc2csc3ccccc23)C1 (configuration not stated)	-17.5% (inactive)	
CC1(C(=O)O)CCN1C(=O)/C=C/c1ccccc1 (configuration not stated)	3.55% (inactive)	
CCOC(=O)/C(=N\Nc1ccccc1Cl)N(C)C1CCS(=O)(=O)C1 (configuration not stated)	-27.7% (inactive)	
O=C(Cc1ccc(-c2ccccc2)cc1)NC(c1ccccc1)c1ccccc1	4.75% (inactive)	
CCc1cc(=O)oc2c(C)c(OCC(=O)NCCN3CCOCC3)ccc12	40.4% (inactive)	
O=NN(CCCl)C(=O)NCCc1cccc[n+]1[O-]	13.9% (inactive)	
CCCCc1ccc(S(=O)(=O)NC(=O)C2(C)CCN2C(=O)c2ccccc2)cc1 (configuration not stated)	-4.38% (inactive)	
Cc1cccc(CN2CCN(C3CN(Cc4cn(Cc5ccccc5F)nn4)S(=O)(=O)C3)CC2)c1 (configuration not stated)	-2.68% (inactive)	
COc1ccc(CC(=O)Nc2nc(-c3ccc(F)c(F)c3)cs2)cc1OC		3.98 µM (active)
O=C(NNC(=O)C1CCC1)c1ccccc1	16.5% (inactive)	
Cc1noc(C)c1C(=O)N1CCC1(C)C(=O)NS(=O)(=O)c1ccc(C#N)cc1 (configuration not stated)	15.3% (inactive)	

Compound	activity change, negative = inhibition	Potency
CN(Cc1ccccc1F)c1cc2c(c3c1ccn3C)C1CCC2O1 (configuration not stated)	-30.3% (inactive)	
Cc1nnsc1C(=O)Nc1cccc(Cl)c1C	1.72% (inactive)	
O=C(COc1ccc(S(=O)(=O)Nc2cccc(C(F)(F)F)c2)cc1)N1CCOCC1	-19.7% (inactive)	
Clc1ncn(CCOc2ccccc2)c1Cl	15.4% [at 0.307 µM] (inactive)	
COc1ccc(CSc2nc(N3CCOCC3)c3c(c2C#N)CC(C)(C)OC3)cc1	-7.76% (inactive)	
O=C(NCc1ccncc1)NC12CC3CC(CC(C3)C1)C2	-8.91% (inactive)	
Cc1ccc(CCNC(=O)CN2C(=O)CSc3ccc(S(=O)(=O)N4CCOCC4)cc32)cc1	-35.8% (inactive)	
CCOc1ccc(CNC(=O)C2CCN(c3nnc(-n4cccc4CNc4ccc(C)cc4)s3)CC2)cc1OC	-7.98% (inactive)	
NS(=O)(=O)c1ccc(CCNC(=O)c2ccc(Cl)c(S(=O)(=O)N3CCCCCC3)c2)cc1	-24.7% (inactive)	
COc1ccc([C@H]2N[C@]3(CCCN(Cc4ccco4)C3=O)[C@H]3C(=O)N(C)C(=O)[C@@H]23)cc1	12% (inactive)	
CCCC/C=C/c1cccc2nncn12	5.17% (inactive)	
COc1cc(Cl)c(C)cc1NC(=O)CSc1nnc(-c2ccco2)n1CC(C)C	-3.81% (inactive)	
CC(=O)c1ccc(NC(=O)CCc2nc(-c3ccc(C)cc3)no2)cc1	5.52% (inactive)	
N#Cc1nc(N)nc(N(c2ccccc2)c2ccccc2)n1		12.6 µM (active)
CN(C)CCN1CCN(c2cc(-c3cccc(Cl)c3)nc3ccnn23)CC1	-14.7% (inactive)	
Cc1cc(Br)cn2c(Cc3ccccc3C(F)(F)F)c(C3CCCCC3)nc12	7.58% (inactive)	
COc1ccc(C(=O)OCC(=O)Nc2cc(C)on2)cc1F	4.43% (inactive)	
Oc1ccc(-c2nc3ccccc3nc2-c2ccc(O)cc2O)c(O)c1		4.47 µM (active)
CCOC(=O)[C@]12CCC=C1N(Cc1ccccc1)C(=O)[C@H](CC(=O)N1CCCC1)C2	13.6% (inactive)	

Compound	activity change, negative = inhibition	Potency
O=C(NCCSCc1ccccc1)c1ccc(Cl)c(S(=O)(=O)N2CCOCC2)c1		11.2 µM (active)
O=C(NCc1nnnn1-c1ccc(Cl)cc1)c1ccc2c(c1)OCO2	-3.95% (inactive)	
O=C(Nc1ccccc1)c1ccccc1Br	27.6% (inactive)	
Cc1cccc(S(=O)(=O)N(C)C[C@H]2OCc3cnnn3CCCC(=O)N([C@@H](C)CO)C[C@H]2C)c1	9.44% (inactive)	
CCN(CC)c1ncnc2c1ncn2[C@H]1CN(Cc2cccs2)C[C@@H](CO)O1	38.5% (inactive)	
COc1ccc(CNC(=O)COC(=O)c2c(C)nn(-c3ccccc3)c2C)cc1OC	-0.123% (inactive)	
O=C(c1ccco1)N1CCN(Cc2cccc(C(F)(F)F)c2)CC1	-16.9% (inactive)	
COc1cccc(NC(=O)CN2CCN(c3nc(-c4cccc(OC)c4)cs3)CC2)c1		10 µM (active)
CN1CCN(CCCNC(=O)c2cc3c(=O)oc4ccccc4c3s2)CC1	0.453% (inactive)	
COc1ccc(N2c3ccccc3CN(Cc3ccccc3)[C@@H](C)[C@H]2Cc2ccc(-c3ccccc3)cc2)cc1	8.83% (inactive)	
C[C@H]1CN([C@@H](C)CO)C(=O)CCCn2nncc2CO[C@@H]1CN(C)S(=O)(=O)c1cccc(C#N)c1	-6.94% (inactive)	
Cc1nn(Cc2ccccc2)c(C)c1CNC(=O)c1ccc(F)c(S(=O)(=O)N2CCOCC2)c1	-18.7% (inactive)	
CN(CCO)C(=O)c1nc[nH]c1C(=O)N(C)Cc1ccccc1	19.1% (inactive)	
CCCc1c(C(=O)O)cnn1-c1ccc(Cl)cc1	6.36% (inactive)	
CC1CN(Cc2ccccc2)C(=S)NC1=O (configuration not stated)	0.404% (inactive)	
Cc1cc(Nc2ccc(C)c(C)c2)n2ncnc2n1	11.7% (inactive)	
Cc1ccc(C(=O)NNC(=O)CSc2nnc3ccccn23)cc1	-23.9% (inactive)	
Cc1cccc2nc(-c3ccc(Cl)s3)c(Nc3ccc4c(c3)OCCO4)n12		10 µM (active)
Cc1ccc(-n2c(C)cc(C(=O)CSc3nnc4ccccn34)c2C)cc1		8.91 µM (active)
